# Experimental data taken from PubChem BioAssay AID2685 (National Center for Advancing Translational Sciences (NCATS), 2010).
# Hit rate of the full screen: of about 320,000 compounds, about 2,100 (0.66%) were called active. Roughly 53% stayed inconclusive and do not appear here. The call rests on the fitted dose curve; in most records, active means well fitted inhibition curve with a large enough effect in the signal ratio, with a control signal flat (not every such curve was filed as active); inconclusive means small, poorly fitted or top-dose-only effect, or effect the other way, or a change in a side signal; inactive means flat fitted curve, though single readings scatter; the % refers to the signal ratio. Many of the other results were omitted from the sample, so actives are more common in it than they were.
# Test: qHTS Assay for Lipid Storage Modulators in Drosophila S3 Cells;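 on cell number change: cells counted by Cell Tracker Red CMTPX staining in the red channel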; on lipid storage change, negative = inhibition: on the % scale 0 is the no-effect control and ±100 the full control effect
# Conditions: BODIPY lipid droplet fluorescence, 18-24 h, cells fed with added oleic acid; cell number change: measured here: cell count max response; series mostly up to 46.1 µM; lipid storage change, negative = inhibition: at the top concentration
# Outline: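 Drosophila S3 cells got compounds at several concentrations plus oleic acid (400 uM solution). Laser-scanning cytometry with 488 nm excitation read lipid droplets at 500-530 nm and cells at 575-640 nm. Percent activity was relative to 20 uM Triacsin C.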
# Potency means the concentration at half of the fitted maximal effect.
SMILES,"lipid storage change, negative = inhibition",cell number change [%],Potency,outcome
OCCN(Cc1ccccc1)Cc1ccccc1F,-8.72% (inactive),-24.2,,
Cc1cccc(NC(=O)c2c(C)cc(=O)oc2C)n1,,-10.1,8.2 µM (active),
O=C(CN1C(=O)/C(=C2\SC(=S)N(C3CCS(=O)(=O)C3)C2=O)c2ccccc21)Nc1ccccc1 (stereo not drawn),3.37% (inactive),-3.03,,
COc1ccc2nc(NC(=O)CCN3C(=S)NC(C)(C)CC3C)sc2c1 (stereo not drawn),1.37% (inactive),,,
COc1cc(/C=C/C(=O)Nc2ccc3nc4n(c(=O)c3c2)CCCC4)cc(OC)c1OC,0.128% (inactive),-7.64,,
O=c1cc(CO)oc(C(Nc2ccccn2)c2ccccc2Cl)c1O (stereo not drawn),-1.26% (inactive),-7.74,,
COc1cc2oc3ccccc3c(=O)c2cc1OC,-12.2% (inactive),-9.58,,
Cc1cccn2c(=O)c3cc(C(=O)NCCCN4CCOCC4)n(C)c3nc12,21.1% (inactive),,,
CCCC(=O)Nc1cc(C(=O)O)ccc1Sc1ccccc1,-8.07% (inactive),-3.48,,
COCCSc1nc(N)c(NC(=O)c2ccco2)c(=O)[nH]1,-9.67% (inactive),-16.8,,
O=c1[nH]c(=O)c2nnc(N/N=C\c3ccc(O)cc3)nc2[nH]1,1.17% (inactive),-0.285,,
CN(CC1CCCO1)S(=O)(=O)c1ccc(C(=O)Nc2ccc(F)cc2)cc1 (stereo not drawn),,-21.7,23.1 µM (active),
CCc1ccc(NC2=CC(=O)CC(C)(C)C2)cc1,,-10.8,16.4 µM (active),
Cc1c2ccccc2nc2c(F)c(NC(C)C)c(F)c(F)c12,,-3.77,20.6 µM (active),
COCCNC(=O)C1CCN(S(=O)(=O)c2ccccc2)CC1,-7.72% (inactive),-5.9,,
COc1ccc(OCc2nc3ccc(S(=O)(=O)Nc4ccccc4Cl)cc3[nH]2)cc1,0.493% (inactive),18.1,,
O=C(c1ccc([N+](=O)[O-])o1)N1CCN(Cc2ccccc2)CC1,,-14.3,25.9 µM (active),
CCCc1nc(NCCO)c(C#N)c2c1CCCC2,7.13% (inactive),7.48,,
COc1cccc(NS(=O)(=O)c2ccc(-n3cccn3)cc2)c1,,-7.08,0.0517 µM (active),
CN1CCN(NC(=O)Nc2ccc(Br)cc2)CC1,,,,inactive
COc1ccc(OC)c(/C=C/C(=O)NCCc2nc3ccccc3[nH]2)c1,-16.4% (inactive),-6.41,,
C=CCn1c(SCC(=O)NC(=O)c2cccc([N+](=O)[O-])c2)nnc1-c1ccccc1F,,-9.47,,inactive
CCCCCNC(=O)c1cccnc1SCC(=O)Nc1ccccc1OC,6.16% (inactive),-0.809,,

SMILES,"lipid storage change, negative = inhibition",cell number change [%],Potency,outcome
Cc1ccc(NC(=O)CSc2nnc(N)s2)cc1S(=O)(=O)N1CCCCC1,,-23.8,,inactive
C=CCn1c(SCC(=O)NCc2ccc3c(c2)OCO3)nnc1C1CCCCC1,-2% (inactive),-24,,
CC(C)c1ccc(CN2C(=O)NC3(CCCCCC3)C2=O)cc1,,2.7,18.4 µM (active),
Cc1cc(=O)oc2c3c(cc(OCC(=O)N4CCC(C(=O)O)CC4)c12)OC(C)(C)CC3,,22.1,,inactive
O=C(Nc1ccccc1)Nc1n[nH]c2nnc(-c3ccccc3)c(-c3ccccc3)c12,,9.52,,inactive
COc1ccc(CNC2c3ccccc3-c3ccccc32)cc1OC,,14.9,3.66 µM (active),
O=C(O)c1cccc2c3c([nH]c12)CCCC3,,23.1,,inactive
COc1ccc(-c2cc(C(=O)O)[nH]n2)cc1OC,,-22.4,18.4 µM (active),
Cc1cc(C)c(C)c(S(=O)(=O)N2CCC(C(=O)N3CC(C)CC(C)C3)CC2)c1C (stereo not drawn),-16.7% (inactive),-11.8,,
O=C(CN1C(=O)NC2(CCCC2)C1=O)Nc1cc(Cl)ccc1Oc1ccccc1,23.3% (inactive),2.01,,
CCCN(CC(=O)Nc1ccccc1C)C(=O)c1ccc(COc2ccccc2)cc1,,,,inactive
Cc1cc(C)c(NC(=O)CN2C(=O)CC(C)S(=O)(=O)c3ccccc32)c(C)c1 (stereo not drawn),,13.7,,inactive
CCN(CC)S(=O)(=O)c1ccc(S(=O)(=O)N2CCCC2)cc1,-3.92% (inactive),4.33,,
O=C(Nc1ccc(Cl)c(Cl)c1)Nc1ccon1,,,10 µM (active),
COc1cccc(/C=C/C(=O)N2CCN(c3ccccn3)CC2)c1,9.27% (inactive),-5.2,,
CCN1CCN(Cc2ccc(NC(=O)c3ccc(C)c(NC(=O)N4CCNC4=O)c3)cc2C(F)(F)F)CC1,17.8% (inactive),25.7,,
NNC(=O)c1csc(-c2ncc(C(F)(F)F)cc2Cl)n1,10.2% (inactive),17.7,,
COc1ccc(-c2cc(C(=O)N3CCN(c4ccccc4F)CC3)c3ccccc3n2)c(OC)c1,,-25.7,3.26 µM (active),
Cc1ccc2c(n1)CC(C)(C)C/C2=N\O,2.92% (inactive),3.94,,
CCCn1cc(S(=O)(=O)c2ccc(OC)cc2)c(=O)c2cc(OCC)ccc21,-20.7% (inactive),,,
Cc1cccc(C)c1NC(=S)NCCCN1CCCC1=O,,-0.836,0.461 µM (active),
CCc1ccc2oc(-c3ccc(NC(C)=O)cc3)nc2c1,,,11.6 µM (active),
Cn1c(NC(=O)/C=C\c2ccccc2)cc(=O)n(C)c1=O,2.84% (inactive),-2.62,,

SMILES,"lipid storage change, negative = inhibition",cell number change [%],Potency,outcome
Cn1c(=O)n(CC(=O)O)c(=O)c2c1nc1n2CCCN1Cc1ccccc1,-23.5% (inactive),6.57,,
CCCOc1ccc(N2C(=O)CC(N3CCN(c4ccccc4F)CC3)C2=O)cc1 (stereo not drawn),11.8% (inactive),-7.57,,
COc1cc(OC)c(CN2CCCCCCC2)cc1Br,,-11.5,29.1 µM (active),
CN1CCN(c2oc(-c3ccco3)nc2S(=O)(=O)c2ccccc2)CC1,15.9% (inactive),0.475,,
S=C(NCCc1ccccc1)NN=C1CCCCCC1,,-23.7,,inactive
CCCCCCn1c(=O)c(C(=O)N/N=C/c2cccc(F)c2)c(O)c2ccccc21,-4% (inactive),5.21,,
Cc1ccccc1NC(=O)c1onc2c1CCCC2,,,25.9 µM (active),
CCN(CC)S(=O)(=O)c1cc(OC)c(Cl)cc1OC,,14.5,,inactive
CC1(C)CC(=O)C2=C(C1)Oc1ncn(Cc3ccco3)c(=N)c1C2c1ccccc1 (stereo not drawn),19.1% (inactive),-0.936,,
Cc1ccc2ncnc(Nc3ccccc3)c2c1,8.18% (inactive),-8.5,,
Oc1ccc(C[C@H]2CNCCN2CC2(c3ccccc3)CC2)cc1,-18.7% (inactive),19.8,,
O=C(NCCc1ccccc1)/C(=C\c1ccc([N+](=O)[O-])cc1)NC(=O)c1ccco1,,,,inactive
COc1ccc(OC)c(NC(=O)CC2SC(=Nc3ccc(F)cc3)N(CCC3=CCCCC3)C2=O)c1 (stereo not drawn),-15.3% (inactive),1.52,,
Cc1ccc(NC(=O)CC2Oc3ccc(C)cc3NC2=O)c(C)c1 (stereo not drawn),-7.11% (inactive),7.72,,
CC(=O)Nc1ccc(C(=O)N/N=C/c2cccnc2)cc1,12.5% (inactive),0.939,,
N#C/C(=C\c1ccc(O)cc1)C(=O)NCc1ccccc1,12.1% (inactive),,,
CN1CCN(NC(=O)c2cc(S(=O)(=O)Nc3ccc(Cl)cc3)ccc2Cl)CC1,19% (inactive),18.2,,
Cc1cccc(Cc2c(C)[nH]c(=O)c(C#N)c2C)c1,-17.3% [at 9.22 µM] (inactive),-1.36,,
COc1ccc(/C=C/C(=O)c2ccc(O)cc2)cc1,0.146% (inactive),-13.4,,
CC(=O)NNC(=S)NCCc1ccccc1,,6.47,,inactive
Cc1cc(F)ccc1S(=O)(=O)N1CCCOC1CNC(=O)C(=O)NC1CCCC1 (stereo not drawn),-1.42% (inactive),13.2,,
Cc1cccc(-c2nnc(SCC(=O)O)n2Cc2ccccc2)c1,6.73% (inactive),-0.739,,
CCC(C)(C)NC(=O)C(c1ccc(O)cc1)N(CCOC)C(=O)CCC(=O)Nc1nccs1 (stereo not drawn),-16.7% (inactive),-13.3,,

SMILES,"lipid storage change, negative = inhibition",cell number change [%],Potency,outcome
COc1cccc(C2=NOC(C(=O)Nc3ccc(OC)c(OC)c3)C2)c1 (stereo not drawn),,,11.6 µM (active),
O=C(CC1C(=O)NCCN1Cc1cccc(F)c1)NC1CCCCC1 (stereo not drawn),-0.615% (inactive),13.2,,
Fc1ccc(-c2csc(-c3ccncc3)n2)cc1,4.09% (inactive),8.89,,
CO/N=C/CC(=O)Nc1ccc(F)cc1F,1.73% (inactive),16.8,,
CCN1C(=NCc2ccco2)N[C@@H](c2cccc(F)c2)C(C(=O)OC)=C1C,-18% (inactive),16.3,,
COc1ccc(CCNC(=O)COc2ccc(S(=O)(=O)NC(C)C)cc2Cl)cc1OC,-26% (inactive),,,
Cc1cc2c(cc1S(=O)(=O)NCc1ccccc1)n(C)c(=O)c(=O)n2C,,-17.3,,inactive
COC(=O)C1=C(C)N=C2SC(C#N)=C(N)N2C1c1cc(OC)c(OC)c(OC)c1 (stereo not drawn),-7.72% (inactive),2.55,,
O=[N+]([O-])c1cc([N+](=O)[O-])c2n[nH]c(-c3ccccc3)c2c1,12.5% (inactive),17.9,,
CCCOc1ccc(CCC(=O)O)cc1,4.14% (inactive),1.83,,
O=C(CNC(=O)C1CCCCC1)Nc1cc(Cl)cc(Cl)c1,-17% (inactive),,,
CCCCN(C(=O)c1ccccc1OCc1ccc(F)cc1)c1c(N)n(CCC)c(=O)[nH]c1=O,9.4% (inactive),-14.3,,
O=[N+]([O-])/C(=C\Nc1ccc(F)cc1F)S(=O)(=O)c1ccccc1,9% (inactive),,,
CCn1c(CCNC(=O)c2ccc(C)cc2)n[nH]c1=S,18% (inactive),22.9,,
CCCCC(=O)NS(=O)(=O)c1ccc(N=NN2CCOCC2)cc1,1.16% (inactive),-7.29,,
Cc1cc(NC(=O)CCC(=O)N(CC(=O)NCC2CCCO2)c2ccc(C)c(C)c2)no1 (stereo not drawn),,-10,1.03 µM (active),
CCN1CCN(CC(=O)Nc2ccc(OC(F)(F)F)cc2)CC1,-6.43% (inactive),-11.2,,
O=C(O)CCCCCN1C(=O)/C(=C/c2ccncc2)SC1=S,-21.5% (inactive),8.67,,
COc1ccc(S(=O)(=O)N2CCOC2CNC(=O)C(=O)NCC(C)C)cc1 (stereo not drawn),23.8% (inactive),-19.7,,
COc1cc(/C=C/C(=O)OCC(=O)N2CC3(C)CC2CC(C)(C)C3)ccc1O (stereo not drawn),,18.4,0.651 µM (active),
CN1CCS/C1=C/C=C1\SC(=S)N(CC(=O)O)C1=O,13.2% (inactive),-4.93,,
Cc1c(CCOC(=O)CC23CC4CC(CC(C)(C4)C2)C3)sc[n+]1CC(=O)c1ccccc1,-14.6% (inactive),-7.33,,
